Source: ChEMBL document CHEMBL4513146, “CO-ADD screening of Karazin Kharkiv National University (Ukraine) compounds”
Results with a measured potency or affinity are listed apart.

Test system: Candida albicans
Conditions: Concentration 32 ug.mL-1; ASSAY_TEST Inhibition of Fungal Growth; detection method Absorption (OD530)

Compound	Inhibition
Cc1cccc(CN(c2ccc(Cl)cc2)S(=O)(=O)c2cccn3c(C)nnc23)c1	1.95%
O=c1c2nnc(SCc3ccc(Cl)cc3)n2ccn1-c1ccc(F)c(F)c1	4.2%
COc1ccc(OC)c(NC(=O)Cn2nc3ccc(-c4ccc(C)cc4)nn3c2=O)c1	0.83%
Cc1ccccc1Nc1cc(C)n2c(=O)n(CCc3ccccc3)nc2n1	2.84%
CCOC(=O)N1CCN(C(=O)CCc2nnc3c4cc(-c5ccc(F)cc5)nn4ccn23)CC1	2.97%
CCc1cccc(NC(=O)Cn2nc3nc(N4CCCCCC4)ccn3c2=O)c1	0.8%
COc1ccccc1-n1ccn2c(SCC(=O)c3ccc(C)cc3C)nnc2c1=O	3.89%
COc1cccc(-n2ccn3c(SCC(=O)Nc4ccc(F)cc4F)nnc3c2=O)c1	4.17%
CCOc1ccccc1NC(=O)Cn1nc2c(SC3CCCCC3)nccn2c1=O	5.31%
Cc1cc2nn(CC(=O)Nc3ccccc3F)c(=O)n2c(Nc2ccc(F)c(C)c2)n1	7.27%
CCOc1ccccc1NC(=O)Cn1nc2c(N3CCN(c4ccccc4)CC3)nccn2c1=O	7.24%
CCc1ccc(N(Cc2ccccc2)S(=O)(=O)c2cccn3c(CC)nnc23)cc1	13.04%
Cc1ccccc1-c1noc(Cn2nc3ccc(-c4ccccc4)nn3c2=O)n1	31.81%
CCOc1ccc(NC(=O)Cn2c(=O)c3nnc(C(C)C)n3c3ccccc32)cc1	1.75%
Cc1ccc(-c2cc3c4nn(CC(=O)Nc5ccccc5F)c(=O)n4ccn3n2)cc1C	-0.75%
